From PubChem BioAssay (Tox21)
Inconclusive results are not listed. Calls of active or inactive are those of the source. Unless noted, the call rests on the fitted dose curve; in most records, active means well fitted curve in the direction sought with a large enough effect in the repeat runs; inconclusive means weak or mixed curves; inactive means no such curve, though single readings can be large; an effect the other way counts as inactive or inconclusive.

How the values were obtained:
[1] = qHTS assay for identifying genotoxic compounds that show differential cytotoxicity against isogenic chicken DT40 cell lines with known DNA damage response pathways - wild type cell line (AID 743012); further: nearly all actives have a fitted effect of over 60% in size; further: potency means the concentration at half of the fitted maximal effect
Procedure, shortened: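 Luminescent ATP viability signal (CellTiter-Glo, 30 min RT) recorded after wild type DT40 cells were incubated with compounds for 40 h at 37 C/5% CO2.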

[2] = qHTS assay for identifying genotoxic compounds that show differential cytotoxicity against isogenic chicken DT40 cell lines with known DNA damage response pathways - Rev3 mutant cell line (AID 743014); further: nearly all actives have a fitted effect of over 55% in size
[3] = qHTS assay for identifying genotoxic compounds that show differential cytotoxicity against isogenic chicken DT40 cell lines with known DNA damage response pathways - Rad54/Ku70 mutant cell line (AID 743015); further: nearly all actives have a fitted effect of over 60% in size; further: potency means the concentration at half of the fitted maximal effect
[4] = qHTS assay to identify small molecule antagonists of the androgen receptor (AR) signaling pathway - cell viability counter screen (AID 743033; further: nearly all actives have a fitted effect of over 45% in size)
[5] = qHTS assay to identify small molecule antagonists of the androgen receptor (AR) signaling pathway using the MDA cell line - cell viability counter screen (AID 743041; further: nearly all actives have a fitted effect of over 45% in size)
Procedure, shortened: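 Cytotoxicity counter screen: MDA-kb2 AR-luc cells, compound + R1881, 16 h, 37C, 0% CO2; CellTiter-Fluor added at 15.5 h, fluorescence read after 30 min.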

[6] = qHTS assay to identify small molecule antagonists of the thyroid receptor (TR) signaling pathway - cell viability counter screen (AID 743064); further: nearly all actives have a fitted effect of over 50% in size; further: potency means the concentration at half of the fitted maximal effect
Procedure, shortened: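 Viability of T3-stimulated (1 nM final) GH3.TRE-Luc cells is measured by CellTiter-Fluor fluorescence after 23.5 h compound exposure at 37 °C plus 30 min reagent incubation.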

[7] = qHTS assay to identify small molecule antagonists of the thyroid receptor (TR) signaling pathway (AID 743065); further: nearly all actives have a fitted effect of over 55% in size; further: potency means the concentration at half of the fitted maximal effect; on activity, negative = inhibition: series mostly up to about 70 µM
Procedure, shortened: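 GH3.TRE-Luc rat pituitary cells (two TREs driving luciferase) were dosed with compound, then stimulated with 1 nM T3 (final) for 23.5 h at 37 C. ONE-Glo luminescence was the read-out, with CellTiter-Fluor fluorescence as the cytotoxicity counter-screen.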

[8] = test system: thyroid hormone receptor (rat, GH3 cells); assay: qHTS assay to identify small molecule agonists of the thyroid receptor (TR) signaling pathway (AID 743066; calls by dose curve)
[9] = target: Estrogen receptor (Homo sapiens) (UniProt P03372); assay: qHTS assay to identify small molecule antagonists of the estrogen receptor alpha (ER-alpha) signaling pathway (AID 743069; active means well fitted curve in the direction sought with a large enough effect in the signal ratio in the repeat runs, not every such curve was filed as active; the % refers to the signal ratio)
Sequence of Estrogen receptor (Homo sapiens) (P03372 whole entry, looked up): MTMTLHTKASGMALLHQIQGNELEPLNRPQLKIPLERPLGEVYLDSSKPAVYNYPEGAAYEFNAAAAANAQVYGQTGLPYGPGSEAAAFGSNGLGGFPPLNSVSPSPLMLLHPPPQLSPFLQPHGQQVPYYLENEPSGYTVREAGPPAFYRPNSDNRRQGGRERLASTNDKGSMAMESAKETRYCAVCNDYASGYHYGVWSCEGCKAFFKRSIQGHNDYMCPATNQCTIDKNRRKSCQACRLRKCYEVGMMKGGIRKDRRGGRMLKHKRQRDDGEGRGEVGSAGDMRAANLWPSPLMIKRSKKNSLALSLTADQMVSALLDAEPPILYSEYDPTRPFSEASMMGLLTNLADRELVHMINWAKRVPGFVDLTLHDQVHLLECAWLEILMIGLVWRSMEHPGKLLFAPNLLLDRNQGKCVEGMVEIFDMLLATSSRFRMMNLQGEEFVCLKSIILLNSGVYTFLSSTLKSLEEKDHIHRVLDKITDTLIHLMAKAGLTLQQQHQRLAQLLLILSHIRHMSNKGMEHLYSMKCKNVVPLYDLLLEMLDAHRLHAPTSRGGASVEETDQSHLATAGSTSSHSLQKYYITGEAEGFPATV
Procedure, shortened: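 Beta-lactamase FRET fluorescence is read after 2 hr at room temperature with LiveBLAzer B/G substrate. Before that, ER-alpha-bla HEK293 cells sit 4 hr after plating, then receive compound plus 17beta-estradiol and incubate 18 hr at 37C.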

[10] = qHTS assay to identify small molecule antagonists of the estrogen receptor alpha (ER-alpha) signaling pathway - cell viability counter screen (AID 743074; calls by dose curve;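 further: HEK293 cells carrying ER-alpha-UAS-bla reporter stimulated with 17beta-estradiol; nearly all actives have a fitted effect of over 45% in size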)
[11] = target: Estrogen receptor (Homo sapiens) (UniProt P03372); assay: qHTS assay to identify small molecule agonists of the estrogen receptor alpha (ER-alpha) signaling pathway (AID 743075; calls by dose curve;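 further: HEK293 GripTite cells with ER-alpha and UAS-driven beta-lactamase reporter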)
[12] = target: Estrogen receptor (Homo sapiens) (UniProt P03372); assay: qHTS assay to identify small molecule agonists of the estrogen receptor alpha (ER-alpha) signaling pathway using the BG1 cell line (AID 743079); further: nearly all actives have a fitted effect of over 20% in size; further: potency means the concentration at half of the fitted maximal effect
[13] = qHTS assay to identify small molecule antagonists of the estrogen receptor alpha (ER-alpha) signaling pathway using the BG1 cell line (AID 743080; calls by dose curve; further: series mostly up to about 70 µM; nearly all actives have a fitted effect of over 25% in size)
Procedure, shortened: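 Antagonist mode: compounds in DMSO were pinned onto BG1-Luc-4E2 cells alongside 17beta-estradiol agonist, incubated 21.5 h, and ERE-driven luciferase measured with ONE-Glo. Cytotoxicity was multiplexed using CellTiter-Fluor fluorescence.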

[14] = qHTS assay to identify small molecule antagonists of the estrogen receptor alpha (ER-alpha) signaling pathway using the BG1 cell line - cell viability counter screen (AID 743081);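 further: compound given together with 17beta-estradiol as the ER stimulus; series mostly up to about 70 µM; nearly all actives have a fitted effect of over 45% in size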
Aromatase (Homo sapiens) = Aromatase (Homo sapiens) (UniProt P11511); assay: qHTS assay to identify aromatase inhibitors (AID 743083); further: series mostly up to about 70 µM; nearly all actives have a fitted effect of over 55% in size
Sequence of Aromatase (Homo sapiens) (P11511 whole entry, looked up): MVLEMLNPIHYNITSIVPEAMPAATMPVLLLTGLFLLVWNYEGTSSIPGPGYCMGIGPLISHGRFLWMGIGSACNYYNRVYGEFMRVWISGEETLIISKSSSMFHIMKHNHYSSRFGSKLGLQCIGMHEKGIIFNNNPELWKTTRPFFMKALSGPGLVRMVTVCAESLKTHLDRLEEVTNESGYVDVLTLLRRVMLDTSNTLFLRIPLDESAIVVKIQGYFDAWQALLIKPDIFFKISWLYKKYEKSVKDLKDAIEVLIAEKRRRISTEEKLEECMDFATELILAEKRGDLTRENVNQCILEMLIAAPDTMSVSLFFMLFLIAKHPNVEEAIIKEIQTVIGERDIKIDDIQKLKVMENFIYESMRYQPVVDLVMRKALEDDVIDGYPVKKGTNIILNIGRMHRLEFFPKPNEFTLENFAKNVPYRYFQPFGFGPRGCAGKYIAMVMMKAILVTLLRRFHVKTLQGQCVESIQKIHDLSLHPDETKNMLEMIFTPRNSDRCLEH

[15] = qHTS assay to identify small molecule antagonists of the glucocorticoid receptor (GR) signaling pathway - cell viability counter screen (AID 720693); further: nearly all actives have a fitted effect of over 55% in size
[16] = target: Androgen receptor (Homo sapiens) (UniProt P10275); assay: qHTS assay to identify small molecule antagonists of the androgen receptor (AR) signaling pathway (AID 743035; active means well fitted inhibition curve with a large enough effect in the signal ratio in the repeat runs, not every such curve was filed as active; the % refers to the signal ratio)
Sequence of Androgen receptor (Homo sapiens) (P10275 whole entry, looked up): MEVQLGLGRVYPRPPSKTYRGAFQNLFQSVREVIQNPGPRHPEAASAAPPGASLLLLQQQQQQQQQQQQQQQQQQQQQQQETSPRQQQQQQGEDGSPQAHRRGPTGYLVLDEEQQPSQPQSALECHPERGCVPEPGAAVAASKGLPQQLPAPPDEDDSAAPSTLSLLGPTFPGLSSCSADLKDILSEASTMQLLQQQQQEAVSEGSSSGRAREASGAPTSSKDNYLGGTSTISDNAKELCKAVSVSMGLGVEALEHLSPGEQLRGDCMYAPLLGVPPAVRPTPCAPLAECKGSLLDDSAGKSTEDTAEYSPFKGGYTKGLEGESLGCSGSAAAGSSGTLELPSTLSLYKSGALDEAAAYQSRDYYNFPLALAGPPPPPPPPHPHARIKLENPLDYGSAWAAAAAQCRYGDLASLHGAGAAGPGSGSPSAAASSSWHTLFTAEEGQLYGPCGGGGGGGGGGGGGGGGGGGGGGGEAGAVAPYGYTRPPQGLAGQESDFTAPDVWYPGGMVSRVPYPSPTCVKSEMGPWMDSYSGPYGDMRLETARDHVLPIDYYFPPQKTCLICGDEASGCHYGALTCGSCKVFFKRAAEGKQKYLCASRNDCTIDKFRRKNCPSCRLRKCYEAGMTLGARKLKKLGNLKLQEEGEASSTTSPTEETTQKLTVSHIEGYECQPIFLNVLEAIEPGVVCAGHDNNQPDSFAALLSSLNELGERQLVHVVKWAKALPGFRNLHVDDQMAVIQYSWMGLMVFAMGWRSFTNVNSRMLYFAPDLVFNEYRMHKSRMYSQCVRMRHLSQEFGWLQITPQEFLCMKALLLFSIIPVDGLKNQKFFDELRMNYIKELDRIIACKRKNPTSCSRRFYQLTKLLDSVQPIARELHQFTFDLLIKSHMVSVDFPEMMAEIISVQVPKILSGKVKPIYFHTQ
Procedure, shortened: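 Quantitative HTS of the Tox21 10K library used HEK293 AR-UAS-bla cells stimulated with R1881 alongside compound for 16 h at 37C, followed by beta-lactamase FRET detection (LiveBLAzer B/G, 2 h, RT).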

[17] = target: Androgen receptor (Homo sapiens) (UniProt P10275); assay: qHTS assay to identify small molecule agonists of the androgen receptor (AR) signaling pathway using the MDA cell line (AID 743040; further: nearly all actives have a fitted effect of over 20% in size; further: potency means the concentration at half of the fitted maximal effect)
Procedure, shortened: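 Luciferase read-out, ONE-Glo, 30 min RT. Cells: MDA-kb2 AR-luc, MMTV promoter with AR and GR response elements. Compound exposure 16 h, 37C, 0% CO2, after 5 h pre-incubation. qHTS agonist mode.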

[18] = target: Androgen receptor (Homo sapiens) (UniProt P10275); assay: qHTS assay to identify small molecule antagonists of the androgen receptor (AR) signaling pathway using the MDA cell line (AID 743042; further: nearly all actives have a fitted effect of over 55% in size)
Procedure, shortened: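 MDA-kb2 breast carcinoma cells carrying MMTV-luciferase (AR/GR responsive) were co-treated with compounds and the agonist R1881 for 16 h at 37C. Inhibition read as ONE-Glo luminescence; CellTiter-Fluor fluorescence measured in parallel for cytotoxicity.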
On the % scale 0 is the no-effect control and ±100 the full control effect.

CC(C)S
inactive: Potency [1] | Potency [2] | Potency [3] | outcome [4] | Potency [5] | Potency [6] | Potency [7] | outcome [8] | Potency [9] | Potency [10] | outcome [11] | Potency [12] | outcome [13] | Potency [14] | Potency (Aromatase (Homo sapiens))

O=C(Cl)c1cccc([N+](=O)[O-])c1
inactive: outcome [15] | outcome [4] | Potency [5] | Potency [7] | outcome [8] | Potency [9] | Potency [10] | outcome [11] | Potency [12] | outcome [13] | Potency [14] | Potency (Aromatase (Homo sapiens))

CCOc1ccc(OCC)c(Cl)c1
inactive: Potency [1] | Potency [2] | Potency [3] | outcome [4] | Potency [5] | Potency [6] | Potency [7] | outcome [8] | Potency [9] | Potency [10] | outcome [11] | Potency [12] | outcome [13] | Potency [14] | Potency (Aromatase (Homo sapiens))

Cc1ccc(C)c(N)c1
active: Potency [12] 77 µM
inactive: Potency [1] | Potency [2] | Potency [3] | outcome [4] | Potency [5] | Potency [6] | Potency [7] | outcome [8] | Potency [9] | Potency [10] | outcome [11] | outcome [13] | Potency [14] | Potency (Aromatase (Homo sapiens))

CC(C)(C)c1ccc(OC(=O)c2ccccc2O)cc1
inactive: outcome [15] | Potency [3] | outcome [4] | Potency [5] | outcome [8] | Potency [9] | Potency [10] | outcome [11] | Potency [14] | Potency (Aromatase (Homo sapiens))
active: Potency [12] 27.3 µM

Nc1ccc2ccccc2c1S(=O)(=O)O
inactive: Potency [1] | Potency [2] | Potency [3] | outcome [4] | Potency [5] | Potency [6] | Potency [7] | outcome [8] | Potency [10] | Potency [14]

ICCc1ccccc1
inactive: outcome [15] | outcome [4] | Potency [5] | Potency [6] | Potency [7] | outcome [8] | Potency [9] | Potency [10] | Potency [12] | outcome [13] | Potency [14] | Potency (Aromatase (Homo sapiens))

CCOC(=O)[C@H](CCc1ccccc1)N[C@@H](C)C(=O)N1Cc2cc(OC)c(OC)cc2C[C@H]1C(=O)O
inactive: Potency [1] | Potency [2] | Potency [3] | outcome [4] | Potency [5] | Potency [6] | Potency [7] | outcome [8] | Potency [9] | Potency [10] | outcome [11] | Potency [12] | outcome [13] | Potency [14] | Potency (Aromatase (Homo sapiens))

COc1cc2c(cc1N)oc1ccccc12
active: Potency [3] 62.4 µM
inactive: outcome [15] | outcome [4] | Potency [5] | Potency [6] | Potency [7] | outcome [8] | Potency [10] | Potency [14] | Potency (Aromatase (Homo sapiens))

CCOc1ccccc1N
inactive: Potency [1] | Potency [2] | Potency [3] | outcome [4] | Potency [5] | Potency [6] | Potency [7] | outcome [8] | Potency [9] | Potency [10] | outcome [11] | Potency [12] | outcome [13] | Potency [14] | Potency (Aromatase (Homo sapiens))

NC(Cc1ccc(F)cc1)C(=O)O (stereo not drawn)
active: Potency [6] 2.64 µM
inactive: viability change, negative = cytotoxic [15] -1.1% [at 7.04 µM] | activity change, negative = cytotoxicity [4] -0.148% [at 7.04 µM] | viability change, negative = cytotoxic [5] -1.4% [at 8.47 µM] | activation [8] -5.43% [at 8.08 µM] | activity, negative = cytotoxicity [10] -20% [at 6.72 µM] | activity change, negative = cytotoxicity [14] -2.97% [at 8.47 µM] | activity, negative = inhibition (Aromatase (Homo sapiens)) -6.6% [at 8.47 µM]

COC(=O)N[C@H](C(=O)N[C@@H](Cc1ccccc1)[C@@H](O)CN(Cc1ccc(-c2ccccn2)cc1)NC(=O)[C@@H](NC(=O)OC)C(C)(C)C)C(C)(C)C
inactive: outcome [15] | outcome [4] | Potency [5] | Potency [6] | outcome [8] | Potency [9] | outcome [11] | Potency [14] | Potency (Aromatase (Homo sapiens))
active: Potency [7] 26.6 µM

C[C@@H]1CN(c2c(F)c(F)c3c(=O)c(C(=O)O)cn(C4CC4)c3c2F)C[C@H](C)N1
active: Potency [17] 26.6 µM
inactive: Potency [1] | Potency [2] | Potency [3] | outcome [4] | Potency [16] | Potency [5] | outcome [18] | outcome [8] | Potency [9] | Potency [10] | outcome [11] | Potency [12] | outcome [13] | Potency [14] | Potency (Aromatase (Homo sapiens))

CN(C)CC[C@@H](c1ccc(Cl)cc1)c1ccccn1
inactive: outcome [15] | Potency [3] | outcome [4] | Potency [5] | outcome [8]

CC(C)(C)C1CCCCC1=O (stereo not drawn)
inactive: Potency [1] | Potency [2] | Potency [3] | outcome [4] | Potency [5] | Potency [6] | Potency [7] | outcome [8] | Potency [9] | Potency [10] | outcome [11] | Potency [12] | outcome [13] | Potency [14] | Potency (Aromatase (Homo sapiens))

NC(=O)Cc1cccc(C(=O)c2ccccc2)c1N
inactive: outcome [15] | Potency [2] | outcome [4] | Potency [5] | Potency [6] | Potency [7] | outcome [8] | Potency [10] | Potency [14] | Potency (Aromatase (Homo sapiens))

OCc1c2ccccc2cc2ccccc12
active: Potency [12] 54.6 µM
inactive: outcome [15] | outcome [4] | Potency [5] | Potency [6] | Potency [10] | outcome [11] | Potency [14] | Potency (Aromatase (Homo sapiens))

CCCCOc1cc(C(=O)NCCN(CC)CC)c2ccccc2n1
active: Potency [1] 11.4 µM | Potency [3] 10.1 µM | Potency [6] 11.4 µM | Potency [7] 10.1 µM
inactive: outcome [4] | Potency [5] | outcome [8] | Potency [10] | Potency [14] | Potency (Aromatase (Homo sapiens))

CCCc1c2oc(C(=O)O)cc(=O)c2cc2c(=O)cc(C(=O)O)n(CC)c12
inactive: Potency [1] | Potency [2] | outcome [4] | Potency [5] | Potency [9] | outcome [11] | Potency [12] | outcome [13] | Potency [14] | Potency (Aromatase (Homo sapiens))

NS(=O)(=O)c1cc(-c2nn[nH]n2)c(NCc2cccs2)cc1Cl
inactive: Potency [1] | Potency [3] | outcome [4] | Potency [5] | Potency [6] | Potency [7] | outcome [8] | Potency [9] | Potency [10] | outcome [11] | Potency [12] | outcome [13] | Potency [14] | Potency (Aromatase (Homo sapiens))

Cc1cc2nc(N)sc2cc1C
active: Potency [1] 61.7 µM
inactive: outcome [4] | Potency [17] | Potency [5] | outcome [18] | Potency [6] | Potency [7] | outcome [8] | Potency [10] | Potency [14] | Potency (Aromatase (Homo sapiens))
